Test results: paper PMC7862700, “An all-to-all approach to the identification of sequence-specific readers for epigenetic DNA modifications on cytosine”

Key:
Test in all cases: DAPPL (digital affinity profiling via proximity ligation, sequencing); 10 mM Tris-HCl pH 7.5, 50 mM NaCl, 1 mM DTT, 4% glycerol, room temperature, 30 min; GST-TFs on glutathione beads, 16-mer random dsDNA library, 0.1% formaldehyde crosslink after washing; high values mean tight binding
Conditions in all cases: protein: recombinant; tags: N-terminal GST; dsDNA, one strand shown
FLI1 = molecular target: T1, FLI1 (Homo sapiens, UniProt Q01543 1-452)
T1 sequence: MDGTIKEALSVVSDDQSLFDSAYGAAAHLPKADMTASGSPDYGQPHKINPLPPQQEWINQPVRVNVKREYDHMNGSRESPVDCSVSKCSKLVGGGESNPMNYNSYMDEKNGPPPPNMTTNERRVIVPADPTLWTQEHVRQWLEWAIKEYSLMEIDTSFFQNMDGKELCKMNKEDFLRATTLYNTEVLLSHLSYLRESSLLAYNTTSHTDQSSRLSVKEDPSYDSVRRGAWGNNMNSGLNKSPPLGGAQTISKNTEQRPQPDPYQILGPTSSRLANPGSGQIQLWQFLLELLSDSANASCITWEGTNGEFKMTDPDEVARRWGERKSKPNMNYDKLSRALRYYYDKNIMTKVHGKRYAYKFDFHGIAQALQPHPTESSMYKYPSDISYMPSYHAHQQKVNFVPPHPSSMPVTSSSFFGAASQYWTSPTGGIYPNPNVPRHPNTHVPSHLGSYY
Outline: (§1)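 Human transcription factors carrying a GST fusion were produced in yeast, bound to glutathione beads, tagged with DNA barcodes and pooled together with a tag-only sample. Each pool was held with 200 nmole of a random double-stranded 16-mer DNA library in Tris/NaCl/DTT/glycerol buffer for 30 min at room temperature, then washed, crosslinked in 0.1% formaldehyde, proximity-ligated with BsaI/T4 ligase (1 h, 37 °C), PCR-amplified and sequenced on an Illumina NextSeq500. Binding signal is the read frequency of each hexamer for a given factor divided by its frequency in the tag-only sample.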

ELK1 = molecular target: T2, ELK1 (Homo sapiens, UniProt P19419 1-428)
T2 sequence: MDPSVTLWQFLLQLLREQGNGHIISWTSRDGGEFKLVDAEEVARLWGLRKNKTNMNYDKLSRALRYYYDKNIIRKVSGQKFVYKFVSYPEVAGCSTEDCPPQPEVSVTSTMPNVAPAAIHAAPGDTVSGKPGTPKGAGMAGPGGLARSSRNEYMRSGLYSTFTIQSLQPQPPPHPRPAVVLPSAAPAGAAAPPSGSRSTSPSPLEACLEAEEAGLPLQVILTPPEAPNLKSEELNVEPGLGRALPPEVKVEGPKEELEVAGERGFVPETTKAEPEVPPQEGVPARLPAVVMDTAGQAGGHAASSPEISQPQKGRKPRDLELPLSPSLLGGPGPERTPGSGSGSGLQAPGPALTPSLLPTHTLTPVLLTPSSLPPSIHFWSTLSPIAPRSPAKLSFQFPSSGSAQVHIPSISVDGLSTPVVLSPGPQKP
Outline: as §1

GABPA = molecular target: T3, GABPA (Homo sapiens, UniProt Q06546 1-454)
T3 sequence: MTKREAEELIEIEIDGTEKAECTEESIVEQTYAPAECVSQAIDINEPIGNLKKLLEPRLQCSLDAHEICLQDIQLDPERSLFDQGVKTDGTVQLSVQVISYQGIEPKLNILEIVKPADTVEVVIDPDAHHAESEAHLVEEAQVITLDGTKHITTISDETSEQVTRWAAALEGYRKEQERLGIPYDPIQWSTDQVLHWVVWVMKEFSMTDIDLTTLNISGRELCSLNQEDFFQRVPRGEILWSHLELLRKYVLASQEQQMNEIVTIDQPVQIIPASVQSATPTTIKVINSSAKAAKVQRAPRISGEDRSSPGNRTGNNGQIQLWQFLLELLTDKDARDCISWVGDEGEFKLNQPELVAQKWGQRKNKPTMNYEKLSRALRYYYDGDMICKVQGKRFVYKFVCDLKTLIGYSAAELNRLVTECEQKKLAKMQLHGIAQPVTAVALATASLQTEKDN
Outline: as §1

ERG = molecular target: T4, ERG (Homo sapiens, UniProt P11308 1-479)
T4 sequence: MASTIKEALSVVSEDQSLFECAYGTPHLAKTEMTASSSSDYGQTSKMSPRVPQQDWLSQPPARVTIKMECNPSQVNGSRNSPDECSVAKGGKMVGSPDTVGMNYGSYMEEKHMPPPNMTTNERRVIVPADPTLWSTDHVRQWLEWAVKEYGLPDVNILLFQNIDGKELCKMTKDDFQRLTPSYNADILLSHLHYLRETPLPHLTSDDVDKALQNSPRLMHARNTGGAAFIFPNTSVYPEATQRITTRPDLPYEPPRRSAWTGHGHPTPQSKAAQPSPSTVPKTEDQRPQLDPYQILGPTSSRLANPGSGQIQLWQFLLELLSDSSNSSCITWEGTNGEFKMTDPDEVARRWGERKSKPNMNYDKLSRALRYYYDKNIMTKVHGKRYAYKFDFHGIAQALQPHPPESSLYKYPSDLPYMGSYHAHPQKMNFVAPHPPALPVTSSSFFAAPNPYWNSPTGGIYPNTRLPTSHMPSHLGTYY
Outline: as §1

ELF1 = ELF1 (Homo sapiens, UniProt P32519 1-619)
Outline: as §1

EHF = molecular target: T5, EHF (Homo sapiens, UniProt Q9NZC4 1-300)
T5 sequence: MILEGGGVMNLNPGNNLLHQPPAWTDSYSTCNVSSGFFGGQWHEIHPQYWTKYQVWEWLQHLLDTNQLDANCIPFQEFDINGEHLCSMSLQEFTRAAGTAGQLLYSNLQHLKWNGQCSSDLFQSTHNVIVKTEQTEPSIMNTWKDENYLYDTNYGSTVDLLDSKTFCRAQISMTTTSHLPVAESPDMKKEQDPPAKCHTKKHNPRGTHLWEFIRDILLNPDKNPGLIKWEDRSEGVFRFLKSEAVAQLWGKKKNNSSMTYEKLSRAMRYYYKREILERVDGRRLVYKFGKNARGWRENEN
Outline: as §1

SPI1 = SPI1 (Homo sapiens, UniProt P17947 1-270)
Outline: as §1

SPIB = SPIB (Homo sapiens, UniProt Q01892 1-262)
Outline: as §1

ELK3 = molecular target: T6, ELK3 (Homo sapiens, UniProt P41970 1-407)
T6 sequence: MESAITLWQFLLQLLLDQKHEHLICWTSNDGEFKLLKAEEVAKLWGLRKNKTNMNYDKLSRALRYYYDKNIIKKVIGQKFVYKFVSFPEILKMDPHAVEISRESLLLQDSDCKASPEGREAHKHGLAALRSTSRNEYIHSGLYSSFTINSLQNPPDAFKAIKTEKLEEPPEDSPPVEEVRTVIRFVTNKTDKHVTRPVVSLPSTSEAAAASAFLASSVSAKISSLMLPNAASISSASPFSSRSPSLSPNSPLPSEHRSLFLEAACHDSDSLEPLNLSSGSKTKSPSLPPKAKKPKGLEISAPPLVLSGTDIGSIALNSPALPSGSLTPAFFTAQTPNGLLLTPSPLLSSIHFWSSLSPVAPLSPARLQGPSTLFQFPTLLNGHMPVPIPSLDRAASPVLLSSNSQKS
Outline: as §1

ELF1, sequence (P32519 whole entry): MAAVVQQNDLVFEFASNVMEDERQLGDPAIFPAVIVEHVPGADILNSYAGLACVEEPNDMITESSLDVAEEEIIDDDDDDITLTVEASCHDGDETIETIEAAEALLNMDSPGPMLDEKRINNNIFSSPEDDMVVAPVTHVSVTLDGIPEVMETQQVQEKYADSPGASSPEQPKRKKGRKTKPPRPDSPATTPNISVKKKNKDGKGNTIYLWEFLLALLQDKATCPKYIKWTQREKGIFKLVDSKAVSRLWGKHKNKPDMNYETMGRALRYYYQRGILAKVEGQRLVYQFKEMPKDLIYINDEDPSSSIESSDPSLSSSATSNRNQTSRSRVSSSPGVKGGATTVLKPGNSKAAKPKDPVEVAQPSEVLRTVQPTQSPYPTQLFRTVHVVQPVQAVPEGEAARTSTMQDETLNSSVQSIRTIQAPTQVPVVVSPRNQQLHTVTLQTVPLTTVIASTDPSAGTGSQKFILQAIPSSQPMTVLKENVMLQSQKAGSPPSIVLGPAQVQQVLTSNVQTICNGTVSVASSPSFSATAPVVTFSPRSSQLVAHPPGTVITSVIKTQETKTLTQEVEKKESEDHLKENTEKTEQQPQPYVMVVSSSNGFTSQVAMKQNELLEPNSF
SPIB, sequence (Q01892 whole entry): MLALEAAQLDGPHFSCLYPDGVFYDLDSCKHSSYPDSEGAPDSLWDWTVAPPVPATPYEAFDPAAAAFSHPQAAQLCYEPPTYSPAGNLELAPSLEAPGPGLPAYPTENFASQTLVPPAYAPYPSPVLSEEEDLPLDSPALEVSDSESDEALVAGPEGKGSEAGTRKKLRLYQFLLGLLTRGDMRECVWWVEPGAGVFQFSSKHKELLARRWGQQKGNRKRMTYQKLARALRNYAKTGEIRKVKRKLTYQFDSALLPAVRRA

Sequence	binding signal (FLI1)	binding signal (ELK1)	binding signal (GABPA)	binding signal (ERG)	binding signal (ELF1)	binding signal (EHF)	binding signal (SPI1)	binding signal (SPIB)	binding signal (ELK3)
AACTAT	1.37 fold enrichment (6-mer frequency, TF over GST control)	1.36 fold enrichment (6-mer frequency, TF over GST control)	1.38 fold enrichment (6-mer frequency, TF over GST control)	1.36 fold enrichment (6-mer frequency, TF over GST control)	1.29 fold enrichment (6-mer frequency, TF over GST control)	1.36 fold enrichment (6-mer frequency, TF over GST control)	1.33 fold enrichment (6-mer frequency, TF over GST control)	1.29 fold enrichment (6-mer frequency, TF over GST control)	1.36 fold enrichment (6-mer frequency, TF over GST control)
TGATTC	1.12 fold enrichment (6-mer frequency, TF over GST control)	1.09 fold enrichment (6-mer frequency, TF over GST control)	1.1 fold enrichment (6-mer frequency, TF over GST control)	1.08 fold enrichment (6-mer frequency, TF over GST control)	1.1 fold enrichment (6-mer frequency, TF over GST control)	1.12 fold enrichment (6-mer frequency, TF over GST control)	1.06 fold enrichment (6-mer frequency, TF over GST control)	1.17 fold enrichment (6-mer frequency, TF over GST control)	1.02 fold enrichment (6-mer frequency, TF over GST control)
TTAGGT	1.11 fold enrichment (6-mer frequency, TF over GST control)	1.12 fold enrichment (6-mer frequency, TF over GST control)	1.2 fold enrichment (6-mer frequency, TF over GST control)	1.08 fold enrichment (6-mer frequency, TF over GST control)	1.03 fold enrichment (6-mer frequency, TF over GST control)	1.1 fold enrichment (6-mer frequency, TF over GST control)	1.02 fold enrichment (6-mer frequency, TF over GST control)	1.12 fold enrichment (6-mer frequency, TF over GST control)	1.17 fold enrichment (6-mer frequency, TF over GST control)
TGCGTT	1.04 fold enrichment (6-mer frequency, TF over GST control)	1.09 fold enrichment (6-mer frequency, TF over GST control)	1.17 fold enrichment (6-mer frequency, TF over GST control)	1.12 fold enrichment (6-mer frequency, TF over GST control)	1.12 fold enrichment (6-mer frequency, TF over GST control)	1.08 fold enrichment (6-mer frequency, TF over GST control)	1.1 fold enrichment (6-mer frequency, TF over GST control)	1.11 fold enrichment (6-mer frequency, TF over GST control)	1.13 fold enrichment (6-mer frequency, TF over GST control)
CCGTAA	1.09 fold enrichment (6-mer frequency, TF over GST control)	1.1 fold enrichment (6-mer frequency, TF over GST control)	1.1 fold enrichment (6-mer frequency, TF over GST control)	1.14 fold enrichment (6-mer frequency, TF over GST control)	1.09 fold enrichment (6-mer frequency, TF over GST control)	1.17 fold enrichment (6-mer frequency, TF over GST control)	1.13 fold enrichment (6-mer frequency, TF over GST control)	1.06 fold enrichment (6-mer frequency, TF over GST control)	1.14 fold enrichment (6-mer frequency, TF over GST control)
CAAGTA	1.09 fold enrichment (6-mer frequency, TF over GST control)	1.06 fold enrichment (6-mer frequency, TF over GST control)	1.19 fold enrichment (6-mer frequency, TF over GST control)	1.03 fold enrichment (6-mer frequency, TF over GST control)	1.03 fold enrichment (6-mer frequency, TF over GST control)	1.1 fold enrichment (6-mer frequency, TF over GST control)	1.07 fold enrichment (6-mer frequency, TF over GST control)	1.01 fold enrichment (6-mer frequency, TF over GST control)	1.17 fold enrichment (6-mer frequency, TF over GST control)
CTATTA	1.18 fold enrichment (6-mer frequency, TF over GST control)	1.05 fold enrichment (6-mer frequency, TF over GST control)	1.06 fold enrichment (6-mer frequency, TF over GST control)	1.07 fold enrichment (6-mer frequency, TF over GST control)	1.09 fold enrichment (6-mer frequency, TF over GST control)	1.12 fold enrichment (6-mer frequency, TF over GST control)	1.1 fold enrichment (6-mer frequency, TF over GST control)	1.13 fold enrichment (6-mer frequency, TF over GST control)	1.04 fold enrichment (6-mer frequency, TF over GST control)
CACCCT	1.21 fold enrichment (6-mer frequency, TF over GST control)	1.26 fold enrichment (6-mer frequency, TF over GST control)	1.18 fold enrichment (6-mer frequency, TF over GST control)	1.16 fold enrichment (6-mer frequency, TF over GST control)	1.16 fold enrichment (6-mer frequency, TF over GST control)	1.02 fold enrichment (6-mer frequency, TF over GST control)	1.07 fold enrichment (6-mer frequency, TF over GST control)	1.16 fold enrichment (6-mer frequency, TF over GST control)	1.14 fold enrichment (6-mer frequency, TF over GST control)
